In PubChem BioAssay one finds composite z-score and z-score data, which are given here for five compounds.

A short description of test [1]: small molecules captured by biotinylated probe aFSTL3 – biochemical, small-molecule microarray, fluorescence 635/667, stem cell growth factor project, primary screen (AID 1064).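 Further: measures binding of the biotinylated anti-FSTL3 antibody to printed compounds.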 To be noted: higher = more signal.
Test [2] is described as follows: binders from COS7 lysate, DM2A8 probe, primary screen, torsin A project, cell lysate, small-molecule microarray, fluorescence 635/667 (AID 1065). To be noted: higher = more signal, COS7 lysate expressing mutant human TOR1A.
The nature of test [3]: small molecules captured by biotinylated probe aFGF2 – biochemical, small-molecule microarray, fluorescence 635/667, stem cell growth factor project, primary screen (AID 1067).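 Further: measures binding of biotinylated aFGF2 protein to printed compounds on slides; z-score merges feature fluorescence and signal-to-noise across triplicate slides.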 To be noted: higher = more signal.
Test [4] is described as follows: small molecules captured by biotinylated probe aFGF10 – biochemical, small-molecule microarray, fluorescence 635/667, stem cell growth factor project, primary screen (AID 1071).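 Further: score merges 667 nm spot intensity and signal to noise from triplicate slides.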 To be noted: higher = more signal.
Test [5] has as its target Neurogenic locus notch homolog protein 2 (Homo sapiens) (UniProt Q04721). The test is described as follows: small molecules binding Notch2 protein – biochemical, small-molecule microarray, 635 nm fluorescence, stem cell growth factors, primary screen (AID 1073). To be noted: higher = more signal.
Test [6] has as its target Pro-neuregulin-1, membrane-bound isoform (Homo sapiens) (UniProt Q02297). The test can be described thus: small molecules binding neuregulin-1 protein – biochemical, small-molecule microarray, fluorescence 635/667, psychiatric disease protein project, primary screen (AID 1075).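 Further: score combines 667 nm spot fluorescence with signal to noise.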 To be noted: NRG1 binding, 635 nm fluorescence, higher = more signal.
In test [7] the test system is Neuregulin-1 EGF-like domain. The test can be described thus: small molecules binding NRG1 EGF domain – biochemical, small-molecule microarray, 635 nm fluorescence, primary screen (AID 1081).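 Further: binding of the protein to compounds printed on small-molecule microarray slides.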 To be noted: higher = more signal.
The nature of test [8]: FRG1 expression reporter modulators in myotubes – cell-based, C2C12 myotubes, firefly/Renilla luciferase, luminescence, FRG1 inhibition for FSHD, primary screen (AID 1084). To be noted: FRG1 promoter luciferase, higher = more signal, called active from +8 up or from −8 down.
Test [9] in a line: small molecules captured by biotinylated probe aFST – biochemical, small-molecule microarray, fluorescence 635/667, stem cell growth factor project, primary screen (AID 1086).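 Further: score merges 667 nm fluorescence with signal-to-noise of each printed compound spot.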 To be noted: higher = more signal.
A short description of test [10]: binders of probe aHhip on microarray, primary screen, stem cell growth factor project, biochemical, small-molecule microarray, fluorescence 635/667 (AID 1087).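 Further: score merges spot fluorescence at 667nm with spot signal to noise ratio.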 To be noted: higher = more signal.
For test [11], the system named is PRMT1 (protein arginine N-methyltransferase 1). The test is described as follows: small molecules binding arginine methyltransferase PRMT1 – biochemical, small-molecule microarray, 635 nm fluorescence, primary screen (AID 1088).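 Further: binding of Prmt1 protein to compounds spotted on small-molecule microarray slides.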 To be noted: higher = more signal.
Test [12] is described as follows: growth effects on S. cerevisiae YJM789 – YJM789 clinical isolate, OD600, 24 h, basal, primary screen (AID 1089).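 Further: growth of clinical yeast isolate S. cerevisiae YJM 789 seeded 1000 cells per well; test concentration not given here.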 To be noted: higher = more signal, called active from +8 up or from −8 down.
Test [13] is described as follows: S. pombe growth modifiers, basal conditions – strain 972, OD600, 24 h, no modulator, primary screen (AID 1090).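 Further: basal condition with compound alone and no growth modifier present; test concentration not given here.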 To be noted: S. pombe 972 growth, higher = more signal, called active from +8 up or from −8 down.
A short description of test [14]: budding yeast growth modifiers under rapamycin – strain BY4716, OD600, 96 h, primary screen (AID 1091). Further: test concentration not given here. To be noted: S. cerevisiae BY4716 + rapamycin, higher = more signal, called active from +8 up or from −8 down.
Test [15] concerns the target Torsin-1A-interacting protein 2 (Homo sapiens) (UniProt Q8NFQ8). The test is described as follows: small molecules binding lysate-expressed LULL1 – cell lysate, human LULL1 lysate, 635/667 nm fluorescence, primary screen (AID 1092).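 Further: score merges per-feature 667 nm fluorescence with signal-to-noise.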 To be noted: small-molecule microarray, hLULL1 lysate binding, 635 nm fluorescence; higher = more signal.
A short description of test [16]: optical density change of DRC41 E. coli – strain DRC41, OD650, 24 h, E. coli filamentation project, primary screen (AID 1093).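 Further: MC1000 strain lacking acrAB efflux and sulA so SOS filamentation is blocked; test concentration not given here.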 To be noted: E. coli DRC41 growth, higher = more signal, called active from +8 up or from −8 down.
Test [17] in a line: probe aLefty2 binding to arrayed compounds – biochemical, biotinylated probe, 635/667 nm fluorescence, primary screen (AID 1094).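 Further: score merges spot fluorescence near 667 nm with spot signal-to-noise ratio.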 To be noted: small-molecule microarray, higher = more signal.
For test [18], the system named is Noggin (protein binding on small-molecule microarray). The test is described as follows: small molecules binding Noggin protein – biochemical, 635/667 nm fluorescence, primary screen (AID 1095).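 Further: score merges 667 nm feature fluorescence with signal to noise over triplicate slides.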 To be noted: 635 nm fluorescence, higher = more signal.
In test [19] the target is Neurogenic locus notch homolog protein 3 (Homo sapiens) (UniProt Q9UM47). The test is described as follows: small molecules binding NOTCH3 protein – biochemical, 635/667 nm fluorescence, primary screen (AID 1096). To be noted: small-molecule microarray, 635 nm fluorescence, higher = more signal.
Test [20] can be described thus: probe aEGFR binding to arrayed compounds – biochemical, biotinylated probe, 635/667 nm fluorescence, primary screen (AID 1097).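 Further: probe is a biotinylated anti-EGFR antibody binding compounds printed on slides; score combines fluorescence near 667 nm and signal to noise of each spot.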 To be noted: small-molecule microarray, higher = more signal.

Calls of active or inactive are those of the source.

Torsin-1A-interacting protein 2 (Homo sapiens), sequence (Q8NFQ8 whole entry, looked up): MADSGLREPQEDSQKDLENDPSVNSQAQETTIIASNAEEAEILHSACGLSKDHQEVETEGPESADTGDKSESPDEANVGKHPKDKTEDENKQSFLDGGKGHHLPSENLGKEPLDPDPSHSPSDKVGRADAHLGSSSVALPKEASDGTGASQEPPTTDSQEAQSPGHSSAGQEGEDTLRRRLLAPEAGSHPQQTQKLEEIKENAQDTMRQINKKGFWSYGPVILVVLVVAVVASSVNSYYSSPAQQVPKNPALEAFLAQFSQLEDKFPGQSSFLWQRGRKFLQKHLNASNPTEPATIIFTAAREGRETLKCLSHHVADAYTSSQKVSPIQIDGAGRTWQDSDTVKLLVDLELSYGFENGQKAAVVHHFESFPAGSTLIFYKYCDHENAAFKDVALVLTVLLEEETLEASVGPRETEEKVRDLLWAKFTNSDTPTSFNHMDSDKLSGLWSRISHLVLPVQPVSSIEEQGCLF
Neurogenic locus notch homolog protein 2 (Homo sapiens), sequence (Q04721 whole entry, looked up, canonical isoform): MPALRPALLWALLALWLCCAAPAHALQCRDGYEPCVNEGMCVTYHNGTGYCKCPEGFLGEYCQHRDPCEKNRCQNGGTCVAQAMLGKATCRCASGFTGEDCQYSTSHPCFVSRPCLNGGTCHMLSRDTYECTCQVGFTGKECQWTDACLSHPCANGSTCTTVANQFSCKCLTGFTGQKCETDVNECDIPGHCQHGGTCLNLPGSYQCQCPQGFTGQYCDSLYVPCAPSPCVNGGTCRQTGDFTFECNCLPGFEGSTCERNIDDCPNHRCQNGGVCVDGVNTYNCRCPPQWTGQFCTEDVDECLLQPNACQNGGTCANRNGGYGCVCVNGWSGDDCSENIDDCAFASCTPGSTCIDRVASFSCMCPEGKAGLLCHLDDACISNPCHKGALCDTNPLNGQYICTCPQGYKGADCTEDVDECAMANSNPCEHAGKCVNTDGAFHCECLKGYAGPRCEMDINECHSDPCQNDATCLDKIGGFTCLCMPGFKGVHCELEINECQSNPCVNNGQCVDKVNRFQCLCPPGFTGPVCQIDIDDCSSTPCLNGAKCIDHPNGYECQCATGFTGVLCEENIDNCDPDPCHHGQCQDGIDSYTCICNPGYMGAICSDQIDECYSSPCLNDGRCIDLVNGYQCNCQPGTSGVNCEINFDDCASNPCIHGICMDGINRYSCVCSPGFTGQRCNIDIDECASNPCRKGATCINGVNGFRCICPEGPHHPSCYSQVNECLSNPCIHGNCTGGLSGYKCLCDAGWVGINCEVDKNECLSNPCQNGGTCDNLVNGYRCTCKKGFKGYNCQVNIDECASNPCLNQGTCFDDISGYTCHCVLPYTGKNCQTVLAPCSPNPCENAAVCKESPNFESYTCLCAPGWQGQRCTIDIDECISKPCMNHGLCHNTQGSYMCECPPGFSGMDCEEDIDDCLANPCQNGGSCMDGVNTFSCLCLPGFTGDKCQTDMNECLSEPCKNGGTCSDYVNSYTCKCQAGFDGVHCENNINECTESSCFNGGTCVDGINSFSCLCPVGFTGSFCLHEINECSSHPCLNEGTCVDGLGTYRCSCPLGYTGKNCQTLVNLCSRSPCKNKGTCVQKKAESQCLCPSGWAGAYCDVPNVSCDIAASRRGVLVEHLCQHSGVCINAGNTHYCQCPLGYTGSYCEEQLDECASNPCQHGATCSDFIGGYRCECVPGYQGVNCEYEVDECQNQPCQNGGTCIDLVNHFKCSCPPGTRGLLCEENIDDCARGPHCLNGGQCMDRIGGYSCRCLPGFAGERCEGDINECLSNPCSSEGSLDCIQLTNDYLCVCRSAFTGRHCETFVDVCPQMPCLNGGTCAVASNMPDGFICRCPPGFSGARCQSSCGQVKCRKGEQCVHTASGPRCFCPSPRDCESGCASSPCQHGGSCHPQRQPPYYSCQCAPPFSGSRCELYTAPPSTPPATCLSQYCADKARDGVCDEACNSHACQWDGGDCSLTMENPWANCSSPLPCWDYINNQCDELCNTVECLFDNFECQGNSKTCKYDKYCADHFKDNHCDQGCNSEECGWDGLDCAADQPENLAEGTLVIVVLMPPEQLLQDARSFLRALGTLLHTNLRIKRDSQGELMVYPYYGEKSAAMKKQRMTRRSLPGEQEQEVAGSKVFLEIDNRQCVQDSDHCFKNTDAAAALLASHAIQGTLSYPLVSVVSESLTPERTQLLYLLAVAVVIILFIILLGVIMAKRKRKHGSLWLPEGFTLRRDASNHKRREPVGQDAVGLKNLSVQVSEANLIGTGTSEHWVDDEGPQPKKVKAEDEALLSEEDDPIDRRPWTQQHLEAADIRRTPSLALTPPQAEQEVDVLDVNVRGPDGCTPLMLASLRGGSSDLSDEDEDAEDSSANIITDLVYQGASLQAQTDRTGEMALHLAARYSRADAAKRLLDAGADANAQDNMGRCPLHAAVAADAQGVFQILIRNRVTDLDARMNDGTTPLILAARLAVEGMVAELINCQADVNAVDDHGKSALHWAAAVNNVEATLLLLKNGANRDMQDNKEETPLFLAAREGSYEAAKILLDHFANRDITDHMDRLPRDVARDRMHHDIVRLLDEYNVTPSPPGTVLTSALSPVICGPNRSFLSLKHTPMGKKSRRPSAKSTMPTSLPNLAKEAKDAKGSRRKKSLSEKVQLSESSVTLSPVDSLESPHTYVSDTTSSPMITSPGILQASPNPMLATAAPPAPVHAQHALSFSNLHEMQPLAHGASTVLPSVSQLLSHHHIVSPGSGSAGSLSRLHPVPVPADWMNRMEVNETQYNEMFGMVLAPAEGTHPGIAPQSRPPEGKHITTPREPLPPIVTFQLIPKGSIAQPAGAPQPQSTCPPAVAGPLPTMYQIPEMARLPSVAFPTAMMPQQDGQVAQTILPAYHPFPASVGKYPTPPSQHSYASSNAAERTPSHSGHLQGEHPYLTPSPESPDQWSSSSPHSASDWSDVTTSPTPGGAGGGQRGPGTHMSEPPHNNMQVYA
Pro-neuregulin-1, membrane-bound isoform (Homo sapiens), sequence (Q02297 whole entry, looked up, the tested form may be a part, canonical isoform): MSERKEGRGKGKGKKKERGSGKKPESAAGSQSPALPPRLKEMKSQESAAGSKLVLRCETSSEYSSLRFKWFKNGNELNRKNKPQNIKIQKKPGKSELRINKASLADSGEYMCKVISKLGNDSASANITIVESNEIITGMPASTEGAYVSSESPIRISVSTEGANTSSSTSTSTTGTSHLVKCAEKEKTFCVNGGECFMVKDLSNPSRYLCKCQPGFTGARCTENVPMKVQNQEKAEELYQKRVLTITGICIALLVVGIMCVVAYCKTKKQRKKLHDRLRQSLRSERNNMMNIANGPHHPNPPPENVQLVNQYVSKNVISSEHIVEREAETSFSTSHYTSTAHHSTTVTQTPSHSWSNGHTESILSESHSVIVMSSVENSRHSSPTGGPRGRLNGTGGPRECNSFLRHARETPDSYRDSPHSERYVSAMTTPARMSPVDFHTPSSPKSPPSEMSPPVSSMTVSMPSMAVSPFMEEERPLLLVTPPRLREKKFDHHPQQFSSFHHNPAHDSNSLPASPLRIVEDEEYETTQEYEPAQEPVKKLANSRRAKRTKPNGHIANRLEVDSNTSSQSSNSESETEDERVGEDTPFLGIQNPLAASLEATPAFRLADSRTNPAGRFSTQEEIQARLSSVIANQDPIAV

For the compound `O=C(NN=C1C[C@@H](O)[C@@H](O)[C@@H]2[C@@H]3C(=O)N(C[C@@H]4CCCO4)C(=O)[C@@H]3CC[C@H]12)OCc1ccccc1`, the composite z-score in [1] is 0.0589; in test [2] it was 0.349; in test [3], -0.118; in [4] it was -0.0255; in test [5], -0.248; in test [6], -0.117. Moreover, the composite z-score was -0.637 in [7]; 0.556 in test [9]; -0.0994 in [10]; -0.166 in test [11]; 0.126 in [15]; 0.0061 in [17]. The composite z-score was -0.284 in test [18], -0.696 in test [19] and -0.19 in test [20]. Moreover, the z-score is -0.361 (inactive) in test [8]; 0.387 (inactive) in test [12]; 0.499 (inactive) in [13]; -0.186 (inactive) in test [14]; 0.52 (inactive) in test [16].

On to `C#CCCCON=C1C[C@@H](O)[C@@H](O)[C@@H]2[C@@H]3C(=O)N(CCC(=O)OCC)C(=O)[C@@H]3CC[C@H]12`, for which the composite z-score in test [1] is -0.467; in [2], 0.294; in [3], -0.0502; in test [4], 0.481; in test [5] it was 0.872; in test [6] it was 0.64. Besides, the composite z-score was 0.685 in test [7]; 0.593 in [9]; -0.0994 in test [10]; 1.48 in test [11]; 1.28 in [15]; -0.104 in test [17]. Also, the figures for the composite z-score in [18], in test [19] and in [20] were 0.4, 1.1 and -0.0419, respectively. In addition, the z-score in test [8] is -1.41 (inactive); in test [12] it was -1.64 (inactive); in test [13], -1.32 (inactive); in test [14], -0.947 (inactive); in test [16], 0.299 (inactive).

In the case of `CCOC(=O)[C@H](CC(C)C)NC(=O)CCC1CC(OC(=O)NCCc2ccc(F)cc2)CC2(CCCC(COC(=O)NCCC(C)C)O2)O1` (stereo not given in full), the composite z-score in test [1] was -0.44; in [2] it was 0.289; in test [3], -0.083; in test [4], 0.297; in [5] it was -0.383; in test [6] it was 0.797. Also, the composite z-score is 0.98 in [7]; -0.128 in test [9]; 0.0722 in test [10]; 0.201 in test [11]; 1.51 in test [15]; -0.107 in test [17]. In addition, the composite z-score is 0.456 in test [18], -0.496 in test [19] and -0.0778 in [20]. Besides, the z-score in test [8] was 1.25 (inactive); in test [12], 0.0312 (inactive); in test [13] it was 1.12 (inactive); in [14], 1.08 (inactive); in [16], -0.917 (inactive).

Take `COc1cccc([C@H]2Oc3ccc(OC)cc3C(=NO[C@H](C)c3cn([C@H](CO)Cc4ccccc4)nn3)[C@@H]2O)c1`: the composite z-score in test [1] is -0.129; in [2], -0.0315; in test [3], -0.112; in [4], -0.0993; in test [5] it was -0.468; in [6] it was -0.72. Also, the composite z-score is -0.504 in [7]; 0.107 in test [9]; -0.134 in test [10]; 0.203 in test [11]; 0.202 in test [15]; -0.126 in test [17]. Also, the composite z-score in test [18] was 0.259; in test [19], -0.657; in test [20] it was -0.188. Further, the z-score in [8] was 0.787 (inactive); in test [12], -1.77 (inactive); in test [13] it was 0.226 (inactive); in test [14], -1.21 (inactive); in test [16], 0.928 (inactive).

In the case of `COC(=O)CC=C[C@@H](C)[C@@H](C=NO[C@H](C)c1cn([C@@H]2COC[C@H]2O)nn1)NS(=O)(=O)c1ccc(C)cc1`, the composite z-score in [1] is -0.279; in test [2] it was 0.612; in [3], -0.0027; in test [4], 0.575; in test [5], 0.283; in test [6], 0.0806. The composite z-score in test [7] is 0.928; in test [9], 0.374; in [10] it was -0.166; in test [11], 0.274; in test [15], -0.0305; in test [17], 0.0428. Also, the composite z-score in test [18] turned out to be 0.492; in test [19] it was 0.223; in [20], 0.0049. Further, the z-score in test [8] is -1.24 (inactive); in [12], 0.412 (inactive); in test [13], 0.144 (inactive); in test [14], -0.173 (inactive); in [16], 0.554 (inactive).
